CHO-K1 Ca antag: nonselective inhibitor or artifact in parental CHO-K1 cells. AID 602250. ATP-induced calcium, Fluo-8 fluorescence. inhibition, % at 3 µM. hit rate 0.6% among 360,000;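 active = inhibition above a per-plate cutoff, the plate's mean sample inhibition plus 3 SD, cut at about 24% in these data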
M1 antag: human M1 muscarinic receptor antagonists, primary screen, CHO-K1 cells, Fluo-8 calcium fluorescence, 1536-well; Muscarinic acetylcholine receptor M1 (Homo sapiens), P11229; CHO-K1 hM1, ACh EC80 antagonist; inhibition, % at 3 µM; hit rate 1.3% among 360,000; AID 588852, 2011;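 active = percent inhibition above its own plate's cutoff, namely the mean of that plate's compound wells plus 3 SD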;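 also: peak over basal fluorescence ratio during 140 s after agonist addition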
Target sequence (P11229 whole entry, looked up): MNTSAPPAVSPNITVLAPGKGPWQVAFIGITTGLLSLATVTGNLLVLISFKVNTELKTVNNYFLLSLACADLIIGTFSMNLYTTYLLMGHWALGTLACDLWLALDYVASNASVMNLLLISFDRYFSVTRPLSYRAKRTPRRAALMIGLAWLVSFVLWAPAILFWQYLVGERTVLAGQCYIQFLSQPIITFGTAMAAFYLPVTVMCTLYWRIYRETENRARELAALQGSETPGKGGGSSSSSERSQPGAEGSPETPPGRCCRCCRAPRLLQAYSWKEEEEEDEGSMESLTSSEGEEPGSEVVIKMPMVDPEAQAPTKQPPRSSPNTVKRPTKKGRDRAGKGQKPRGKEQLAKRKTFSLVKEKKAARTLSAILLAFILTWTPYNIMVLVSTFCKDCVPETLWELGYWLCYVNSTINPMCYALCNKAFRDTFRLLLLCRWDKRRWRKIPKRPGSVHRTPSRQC
M1 PAM: human M1 muscarinic receptor positive allosteric modulators, primary screen, CHO-K1 cells, Fluo-8 calcium fluorescence, 1536-well; Muscarinic acetylcholine receptor M1 (Homo sapiens), P11229; CHO-K1 hM1, ACh EC20; 0% = ACh EC20, 100% = maximal ACh; activation, % at 3 µM; hit rate 0.088% among 360,000; AID 588819, 2011; in the data active = activation above about 19%, passing the limit was not always enough
M1 ag: human M1 muscarinic receptor agonists, primary screen, Fluo-8 calcium fluorescence, CHO-K1 cells, HTS | Muscarinic acetylcholine receptor M1 (Homo sapiens), P11229 | CHO-K1 hM1, agonist mode; 0% DMSO, 100% acetylcholine EC100 | activation, % at 3 µM | hit rate 0.33% among 360,000 | AID 588814, 2011;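 active = activation above the run's mean compound activation plus 3 SD, cut at about 16% in these data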;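 also: peak over basal fluorescence ratio within a 140 s kinetic read after compound addition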
M1 PAM parental: nonselective calcium activators in parental CHO-K1 cells, primary screen, counter-screen for M1 PAM project, cell-based, Fluo-8 calcium fluorescence, full deck, 1536-well. ATP EC20; 0% at ATP EC20, 100% at ATP max. AID 602247, 2012. hit rate 0.02% among 360,000. activation, % at 3 µM;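 active = activation above the run cutoff, the mean activation of all test compounds plus 3 SD, cut at about 40% in these data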;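 also: peak over basal fluorescence ratio in a 140 s read after ATP addition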
M1 ag parental: counter-screen for M1 agonists: effect in parental CHO-K1 cells | Fluo-8 calcium fluorescence; scaled to maximal ATP response, vehicle zero | activation, % at 3 µM | hit rate 0.48% among 360,000; in the data active = activation above about 15%;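 also: untransfected CHO-K1 host cells lacking M1 receptor as counterscreen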
Numbers stand for hits; – = inactive. Only some compounds are listed: those with a hit (about 2.3% of all), similar ones and a draw of the others.

SMILES | CHO-K1 Ca antag | M1 antag | M1 PAM | M1 ag | M1 PAM parental | M1 ag parental
COC(=O)c1ccc(S(=O)(=O)NCCc2ccccc2OC)n1C | – | – | – | – | – | 18
CN(CCOc1ccccc1)S(=O)(=O)c1ccc2oc3ccccc3c2c1 | – | – | – | – | – | –
CCCCCCc1c(C)c2ccc(OCC(=O)N3CCC[C@H]3C(=O)O)c(C)c2oc1=O | – | – | – | – | – | –
Brc1ccccc1OCCCCCN1CCOCC1 | – | – | – | – | – | –
CCNc1nnc(SCC(=O)NC2CCCCCC2)s1 | – | – | – | – | – | –
NC(=O)c1ccccc1NC(=O)CN1CCCCCC1 | – | – | – | – | – | –
CCc1ccc(/C=N/NC(=O)c2nnn(-c3nonc3N)c2C(C)C)cc1 | – | – | – | 32.5 | – | –
COc1ccc(N(C)S(=O)(=O)c2cccc(C(=O)Nc3ccc4c(c3)OCCO4)c2)cc1 | – | – | – | – | – | –
COC(=O)c1ccc(CN2CCC(CO)(CCOc3ccccc3)CC2)cc1 | – | 76.8 | – | – | – | –
COc1ccc(C(=O)C2CCN(C(=S)NCCc3ccccc3)CC2)cc1 | – | – | – | – | – | –
O=C(NNC(=O)c1cnccc1C(F)(F)F)c1ccccc1 | – | – | – | – | – | 15.7
COc1ccc(C(=O)C2CCN(C(=O)Nc3ccc(C)cc3)CC2)cc1 | – | – | – | – | – | 18.8
CCOC(=O)C1CCN(C/C=C/c2ccccc2)CC1 | – | – | – | – | – | –
CC(C)NC(=O)c1ccc2c(c1)N(Cc1ccccc1)C(=O)C(C)(C)O2 | 24.4 | – | – | – | – | –
CNC(=O)Nc1ccc2snnc2c1 | 26.1 | – | – | – | – | –
COc1cccc(-c2c(C(=O)N/N=C(\C)c3cccs3)nnn2-c2nonc2N)c1 | – | – | – | 34 | – | –
O=C(CN1C(=O)c2ccccc2C1=O)C(O)CN1C(=O)c2ccccc2C1=O (stereo not drawn) | – | – | – | – | – | –
CCOC(=O)c1sc(=S)n(-c2ccccc2)c1SC | – | 51 | – | – | – | –
CO/C=C\C=C/c1nnn(-c2ccc(Cl)cc2)n1 | – | – | – | – | – | –
O=C1c2ccccc2C(=O)N1CCCc1cn(C[C@H]2CC[C@H](Cn3cc(CCCN4C(=O)c5ccccc5C4=O)nn3)O2)nn1 | – | – | – | – | – | –
COC(=O)c1c(NC(=O)COC(=O)CC(NC(C)=O)c2ccccc2)sc(C)c1C (stereo not drawn) | – | – | – | – | – | –
C[C@@H]1CN([C@H](C)CO)C(=O)c2cc(C#CC3CCCCC3)cnc2O[C@H]1CN(C)Cc1cccnc1 | – | 33.8 | – | – | – | –
CCCCN(CCCC)CCNC(=O)CN1C(=O)CSc2ccc(S(=O)(=O)N3CCOCC3)cc21 | – | 87 | – | – | – | –
CCc1nn(CC(=O)NCCCN(CC)Cc2ccccc2)c(=O)c2cc3sccc3n12 | – | 43.6 | – | – | – | –
Cc1ccc(C(=O)NCC(=O)OCc2cccc(Br)c2)cc1 | – | – | – | – | – | –
SMILES | CHO-K1 Ca antag | M1 antag | M1 PAM | M1 ag | M1 PAM parental | M1 ag parental
Cc1ccc(S(=O)(=O)N2CCC(C(=O)OCCOc3ccccc3)CC2)cc1C | – | 19 | – | – | – | –
OCCC1CN(Cc2nc(-c3ccc(F)cc3)cs2)CCN1CCc1ccccc1 (stereo not drawn) | – | – | – | – | – | –
O=C(C[N+]1(CC#Cc2ccccc2)CCCCC1)c1ccccc1 | – | 44 | – | – | – | –
CCOC(=O)C1CCCN(C(=O)CCc2nnc(-c3ccc(C(C)=O)s3)o2)C1 (stereo not drawn) | – | – | – | 29 | – | –
CCN1CCN(CCNC(=O)c2ccc3c(c2)N(Cc2ccc(F)cc2)C(=O)/C(=C/c2ccccc2)S3)CC1 | – | – | – | – | – | –
Cc1ccc(NS(=O)(=O)c2ccc(C)c(NC(=O)c3ccc(S(=O)(=O)N4CCCCCC4)cc3)c2)c(C)c1 | – | – | – | – | – | –
COc1cc(/C=N/NS(=O)(=O)c2ccc(Br)cc2)ccc1O | – | – | – | – | – | –
Cn1c(=O)c2nc(NCc3ccccc3)sc2n(C)c1=O | – | – | – | – | – | –
O=C(C[n+]1cc(-c2ccccc2)n2c1CCCCC2)c1ccc(Cl)cc1 | – | – | – | – | – | –
CCc1ccc2c(c1)Sc1ccccc1CC2N1CCN(C)CC1 (stereo not drawn) | – | 53 | – | – | – | –
O=C(C/C=N\OCc1ccc([N+](=O)[O-])cc1)Nc1ccc(Br)cc1 | – | – | – | – | – | –
CN1CCCCCC1=Nc1ccccc1C#N | – | 26.6 | – | – | – | –
COc1ccc(N(C)S(=O)(=O)c2cccc(C(=O)NCC(c3cccs3)N(C)C)c2)cc1 (stereo not drawn) | – | 52.3 | – | – | – | –
CCOc1ccc(S(=O)(=O)N2CN(c3cccc(C(C)=O)c3)c3nc4ccccc4nc32)cc1 | – | – | – | – | – | –
OC(CN1c2ccccc2Sc2ccccc21)Cn1nnc2ccccc21 (stereo not drawn) | – | – | – | – | – | –
CN(Cc1ccccc1)C(=O)c1cccc(NC(=O)Cc2cccc([N+](=O)[O-])c2)c1 | – | 33 | – | – | – | –
CCOC(=O)N1CCN(C(=O)c2ccc3c(c2)NC(=O)/C(=C\c2ccc(OC)c(OC)c2)S3)CC1 | – | 51.5 | – | – | – | –
Brc1ccc2c(c1)OCCOCCOc1cc(Br)ccc1OCCOCCOCCO2 | – | 39 | – | – | – | –
Cc1nc2ccc(S(=O)(=O)Nc3cccc(-c4nc5cccnc5s4)c3C)cc2s1 | – | 39 | – | – | – | –
CCCCCCN1C[C@H](n2cc(-c3ccc(F)cc3)nn2)[C@@H](O)C[C@@H]1c1ccc(C)cc1 | – | 19 | – | – | – | –
COC(=O)c1ccc(S(=O)(=O)c2ccc(Cl)cc2)c(N)c1 | – | – | – | – | – | –
CCOC(=O)C1=C(CC)Nc2ccccc2N=C1NC(=O)Nc1ccc(Cl)c(Cl)c1 | – | 33 | – | – | – | –
CC1=CC(C)C2(CO)COC(c3cccnc3)C1C2C (stereo not drawn) | 28 | – | – | – | – | –
Oc1ccc(Cl)cc1/C=N/c1nccs1 | – | – | – | – | – | –

Source: PubChem BioAssay (The Scripps Research Institute Molecular Screening Center)
